Assay results: PubChem BioAssay (NCI)
This is part of a sample that, as a whole, favours compounds with a hit. Of some 83,000 tested, about 20% had one in any assay.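 A percent growth of 40 corresponds to 60% growth inhibition; 0 means no net growth; -100 means all cells died. Active threshold: below 10.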 Values without a mark were called inactive. Activity calls are given as the source filed them.

Experiments:
Assay in all cases: NCI-60 one-dose screen, 48 h (100 = growth as untreated, 0 = no growth, -100 = all killed)
Conditions in all cases: 10 µM unless noted
SK-MEL-2 melanoma = tested on: SK-MEL-2 melanoma
EKVX NSCLC = tested on: EKVX NSCLC
SN12C renal = tested on: SN12C renal
UO-31 renal = tested on: UO-31 renal
TK-10 renal = tested on: TK-10 renal
ACHN renal = tested on: ACHN renal
CAKI-1 renal = tested on: CAKI-1 renal
A498 renal = tested on: A498 renal
CCRF-CEM leukemia = tested on: CCRF-CEM leukemia
MOLT-4 leukemia = tested on: MOLT-4 leukemia
SR leukemia = tested on: SR leukemia
RPMI-8226 leukemia = tested on: RPMI-8226 leukemia
OVCAR-8 ovarian = tested on: OVCAR-8 ovarian
OVCAR-5 ovarian = tested on: OVCAR-5 ovarian
OVCAR-4 ovarian = tested on: OVCAR-4 ovarian
SK-OV-3 ovarian = tested on: SK-OV-3 ovarian
IGROV1 ovarian = tested on: IGROV1 ovarian
OVCAR-3 ovarian = tested on: OVCAR-3 ovarian
HS 578T breast = tested on: HS 578T breast
NCI/ADR-RES ovarian = tested on: NCI/ADR-RES ovarian

SMILES	growth (SK-MEL-2 melanoma)	growth (EKVX NSCLC) [%]	growth (SN12C renal)	growth (UO-31 renal) [%]	growth (TK-10 renal) [%]	growth (ACHN renal)	growth (CAKI-1 renal) [%]	growth (A498 renal)	growth (CCRF-CEM leukemia)	growth (MOLT-4 leukemia)	growth (SR leukemia)	growth (RPMI-8226 leukemia)	growth (OVCAR-8 ovarian) [%]	growth (OVCAR-5 ovarian) [%]	growth (OVCAR-4 ovarian) [%]	growth (SK-OV-3 ovarian) [%]	growth (IGROV1 ovarian)	growth (OVCAR-3 ovarian)	growth (HS 578T breast)	growth (NCI/ADR-RES ovarian)
O=C1/C(=C/c2ccc(Cl)cc2)COc2ccc(O)cc21	101%	95.5	69%	53.1	100	80%	70.8	100%	-5.84% (active)	14.8%	5.45% (active)	-31.8% (active)	77.8	88.7	84	132	78.6%	75.5%	83.1%	88.7%
N#Cc1c(-c2ccc(Cl)cc2)nc(SCC(=O)NC2=NN=C(c3ccccc3)CS2)[nH]c1=O	82.9%	86.2	97.4%	71.2	119	88.9%	77	97.6%	63.8%	90.4%	42.7%	73.5%	101	112	83.4	47.5	90.4%	83.7%	93.7%	86.7%
CN[C@]12CC3(C=CC(=O)C=C3)O[C@@]1(Cc1ccc(OC)cc1)N(C)C(=O)N2	70.7%	96	4.44% (active)	48.7	24.1	-86.3% (active)	16	97%	6.3% (active)	28%	8.34% (active)	-3.85% (active)	15.6	18.3	32.2	85.7	-28.4% (active)	11.2%	96.8%	55.6%
O=C1N[C@@H]2NC(=[N+]3CCOCC3)N[C@@H]2N1	118%	102	97.8%	87.3	103	104%	91.5	98.3%	108%	103%	111%	106%	105	97.9	107	104	104%	117%	98.2%	102%
C#CCn1cnc2c(Nc3cccc(NC(=O)C=C)c3)ncnc21	84.1%	84.8	83.4%	42.3	93.3	69.1%	82.1	80.5%	81.6%	71.2%	68.5%	81.9%	76.2	82	86.6	73.5	74.8%	88.5%	74.5%	92.5%
Cn1ccc2c3c(ccc21)CC3=O	126%	103	106%	107	124	111%	92.3	92.6%	111%	88.9%	108%	106%	107	102	119	113	112%	117%	121%	115%
O=C1/C(=C/c2ccc(F)cc2)COc2ccc(O)cc21	114%	101	78.4%	64.5	100	87.7%	75.8	111%	5.18% (active)	51.7%	1.11% (active)	-19% (active)	87.4	96.9	93.4	123	84.9%	92.4%	94.1%	93.2%
CCOC(=O)c1nc(Nc2ccc(NC(=O)Nc3ccc(F)cc3)cc2)c2ccccc2n1	103%	97.4	99.4%	81	120	102%	91.1	62%	109%	98.5%	90.2%	109%	106	108	114	100	102%	102%	99.9%	92.7%
N#C/C(=C\c1ccc2ccccc2c1)c1cc2ccccc2[nH]1	43.5%	55.3	49.8%	49	75.6	50.4%	38.1	33.7%	18.5%	29%	23.5%	32.4%	46.5	61.2	88.3	64	48.1%	7.91% (active)	25.8%	12.4%
CCCc1cc(NC)nc(S(=O)(=O)CC)n1	115%	104	99.1%	91.8	110	107%	98.1	113%	107%	107%	102%	101%	110	101	115	116	105%	119%	108%	104%
COC(=O)c1cc(-c2ccc(S(C)(=O)=O)cc2)[nH]c1N/N=C/c1c(Cl)cccc1Cl	-18.8% (active)	42.2	39.4%	22.5	19.2	53.7%	30.3	-22.5% (active)	1.59% (active)	6.05% (active)	-12.3% (active)	-5.71% (active)	29.7	42.6	59.6	29.2	-43.6% (active)	-33.6% (active)	-30.1% (active)	3.91% (active)
Cc1noc(C)c1C(=O)OCc1coc2ccccc2c1=O	81.4%	86.9	65.4%	48.7	71.4	78.3%	45.3	104%	24.2%	62.8%	45.3%	30.1%	91.8	71.6	62.8	109	82.6%	44.9%	78.3%	90.7%
CCN(CC)c1ccc(/C=C/C(=O)c2ccc(Nc3nc(Nc4ccccc4)nc(Nc4ccccc4)n3)cc2)cc1	27.9%	31.5	74%	23.9	59.3	49.1%	44	30.3%	5.63% (active)	22.6%	39%	-23.6% (active)	43.8	71.3	58.5	77.4	47.8%	46.5%	26.2%	39.1%
C=C(C)[C@@H]1CC[C@]2(C(=O)N3CCN(C)CC3)CC[C@]3(C)[C@H](CC[C@@H]4[C@@]5(C)CC(=C/c6ccncc6)/C(=N/O)C(C)(C)[C@@H]5CC[C@]43C)[C@@H]12	83.8%	84.6	74.7%	45.5	85.2	75.9%	63.8	96.8%	57.9%	33.9%	3.4% (active)	46.7%	85.1	86.7	69.2	98.7	65.1%	75.2%	87.5%	78.8%
CC(=O)Cc1nsc(NC(=O)c2cc(-c3cc(Cl)cc(Cl)c3)oc2C)n1	102%	97.3	98.8%	81	130	105%	90.8	103%	103%	96.7%	98.3%	93.5%	97.8	104	104	99.2	102%	106%	102%	103%
